Pf apPOL inh: Pf-apPOL inhibitors, biochemical, fluorescence. inhibition, % at 10 µM. 210,000 tested, 0.25% active. Recombinant Pf-apPOL, molecular beacon fluorescence, 1.5 h
mHTT-CaM PPI inh: mutant huntingtin-calmodulin interaction inhibitors – biochemical, AlphaScreen, primary screen. AID 1671202, 2021. AlphaScreen His-mHTT/GST-CaM binding, luminescence. P42858. inhibition, % at 15 µM. 190,000 tested, 3.6% active;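 further: 0% = both proteins with DMSO and 100% = one protein alone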
Target sequence (P42858 whole entry, looked up, stated change not applied): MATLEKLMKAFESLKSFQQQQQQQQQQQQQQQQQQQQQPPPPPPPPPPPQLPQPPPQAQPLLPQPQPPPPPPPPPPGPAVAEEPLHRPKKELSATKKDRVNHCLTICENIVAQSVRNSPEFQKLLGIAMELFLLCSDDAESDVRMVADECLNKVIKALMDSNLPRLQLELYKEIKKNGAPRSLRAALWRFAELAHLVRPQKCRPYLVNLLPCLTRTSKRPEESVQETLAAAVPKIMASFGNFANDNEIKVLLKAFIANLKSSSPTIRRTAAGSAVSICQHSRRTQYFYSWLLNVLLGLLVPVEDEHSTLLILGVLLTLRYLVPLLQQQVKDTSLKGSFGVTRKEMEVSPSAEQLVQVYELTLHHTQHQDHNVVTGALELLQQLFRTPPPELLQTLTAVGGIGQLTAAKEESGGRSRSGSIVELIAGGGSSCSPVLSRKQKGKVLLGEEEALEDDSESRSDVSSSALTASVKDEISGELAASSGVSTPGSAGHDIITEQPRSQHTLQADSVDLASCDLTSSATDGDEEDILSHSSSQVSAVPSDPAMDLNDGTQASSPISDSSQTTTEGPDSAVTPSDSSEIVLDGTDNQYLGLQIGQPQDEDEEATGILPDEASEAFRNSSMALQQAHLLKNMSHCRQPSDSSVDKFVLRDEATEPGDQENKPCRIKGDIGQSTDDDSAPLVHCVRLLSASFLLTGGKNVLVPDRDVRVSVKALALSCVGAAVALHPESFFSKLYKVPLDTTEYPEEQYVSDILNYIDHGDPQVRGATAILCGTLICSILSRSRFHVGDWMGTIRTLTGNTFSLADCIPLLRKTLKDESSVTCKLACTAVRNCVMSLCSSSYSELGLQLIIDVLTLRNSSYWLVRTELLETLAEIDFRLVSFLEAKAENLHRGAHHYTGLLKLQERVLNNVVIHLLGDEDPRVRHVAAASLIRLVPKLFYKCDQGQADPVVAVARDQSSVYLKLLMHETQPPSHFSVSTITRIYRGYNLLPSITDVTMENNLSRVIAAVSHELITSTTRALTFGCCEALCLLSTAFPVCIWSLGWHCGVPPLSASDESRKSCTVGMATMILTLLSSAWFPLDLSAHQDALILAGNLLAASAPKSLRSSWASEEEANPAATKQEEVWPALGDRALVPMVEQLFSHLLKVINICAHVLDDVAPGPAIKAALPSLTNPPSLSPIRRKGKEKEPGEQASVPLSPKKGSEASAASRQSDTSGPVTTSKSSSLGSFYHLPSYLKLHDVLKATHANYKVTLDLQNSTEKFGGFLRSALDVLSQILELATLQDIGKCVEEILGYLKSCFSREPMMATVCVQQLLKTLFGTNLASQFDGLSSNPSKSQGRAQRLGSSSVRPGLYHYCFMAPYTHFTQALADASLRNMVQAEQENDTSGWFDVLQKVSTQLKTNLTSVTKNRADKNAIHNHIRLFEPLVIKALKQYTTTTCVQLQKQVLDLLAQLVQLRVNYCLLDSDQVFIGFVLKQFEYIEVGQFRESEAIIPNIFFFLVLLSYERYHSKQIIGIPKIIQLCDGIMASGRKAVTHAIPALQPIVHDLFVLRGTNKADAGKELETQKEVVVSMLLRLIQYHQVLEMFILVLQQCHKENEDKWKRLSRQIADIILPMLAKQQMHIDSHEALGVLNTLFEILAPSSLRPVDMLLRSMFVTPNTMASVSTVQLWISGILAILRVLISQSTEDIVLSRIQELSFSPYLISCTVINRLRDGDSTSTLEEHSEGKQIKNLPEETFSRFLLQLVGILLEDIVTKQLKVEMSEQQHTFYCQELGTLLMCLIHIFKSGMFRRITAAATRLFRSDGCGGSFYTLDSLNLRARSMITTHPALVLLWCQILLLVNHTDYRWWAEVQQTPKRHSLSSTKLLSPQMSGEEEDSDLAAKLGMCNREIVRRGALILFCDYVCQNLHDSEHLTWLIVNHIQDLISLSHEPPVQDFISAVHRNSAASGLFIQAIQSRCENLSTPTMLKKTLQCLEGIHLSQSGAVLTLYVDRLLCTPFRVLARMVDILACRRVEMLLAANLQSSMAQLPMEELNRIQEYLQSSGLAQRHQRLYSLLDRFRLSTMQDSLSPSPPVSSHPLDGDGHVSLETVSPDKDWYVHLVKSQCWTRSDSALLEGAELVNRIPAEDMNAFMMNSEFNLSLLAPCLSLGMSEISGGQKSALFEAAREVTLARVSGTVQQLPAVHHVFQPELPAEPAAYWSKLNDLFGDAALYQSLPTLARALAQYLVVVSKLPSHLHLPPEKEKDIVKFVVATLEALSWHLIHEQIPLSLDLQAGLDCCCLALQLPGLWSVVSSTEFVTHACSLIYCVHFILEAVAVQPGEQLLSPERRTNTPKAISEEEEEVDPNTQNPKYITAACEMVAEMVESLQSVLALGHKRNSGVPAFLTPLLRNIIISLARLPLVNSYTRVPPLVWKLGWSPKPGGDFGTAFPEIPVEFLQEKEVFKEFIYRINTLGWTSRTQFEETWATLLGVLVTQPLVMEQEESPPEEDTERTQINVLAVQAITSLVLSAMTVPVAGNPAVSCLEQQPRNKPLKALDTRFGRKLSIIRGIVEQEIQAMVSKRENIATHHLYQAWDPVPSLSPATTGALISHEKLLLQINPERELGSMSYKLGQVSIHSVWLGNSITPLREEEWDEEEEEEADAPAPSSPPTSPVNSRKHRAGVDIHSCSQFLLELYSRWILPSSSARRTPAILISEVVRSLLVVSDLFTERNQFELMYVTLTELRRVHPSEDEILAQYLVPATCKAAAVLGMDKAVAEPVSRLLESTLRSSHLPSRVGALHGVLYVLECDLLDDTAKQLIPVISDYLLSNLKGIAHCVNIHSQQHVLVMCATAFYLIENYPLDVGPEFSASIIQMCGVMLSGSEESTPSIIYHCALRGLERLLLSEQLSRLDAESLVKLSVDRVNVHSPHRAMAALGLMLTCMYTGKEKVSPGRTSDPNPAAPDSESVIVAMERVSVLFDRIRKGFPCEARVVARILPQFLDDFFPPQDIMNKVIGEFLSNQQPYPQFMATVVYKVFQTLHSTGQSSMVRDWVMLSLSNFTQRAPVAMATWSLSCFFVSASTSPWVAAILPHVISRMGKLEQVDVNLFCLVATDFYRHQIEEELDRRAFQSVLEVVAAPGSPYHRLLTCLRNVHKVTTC
Numbers without * were called inactive; . = no result given; + = active, no number. Many of the other results were omitted from the sample, so hits are more common in it than they were. No stated cut-off is given here; in the data, active means inhibition above about 50%; inactive means the rest.

SMILES	Pf apPOL inh	mHTT-CaM PPI inh
c1coc(CN2CCN(Cc3ccncc3)CC2)c1	-9	3
CC1Oc2ccccc2C=C1C=C1SC(=S)N(CCC(=O)O)C1=O (stereo not drawn)	-7	53*
COc1ccccc1-c1ccc2oc(C3CCCN3C(=O)C(C)C)nc2c1 (stereo not drawn)	0	47
COc1ccc(OCC(=O)NCc2ccccc2C)cc1	-4	-5
CCC(=O)N1CCN(c2nc(C)nc(C)c2Cc2c(F)cccc2Cl)CC1	-4	10
Cc1nc2c(C(=O)NCc3ccccc3)c[nH]n2c(=O)c1Cc1ccccc1Cl	-2	40
CCOc1ccc(-c2ccnc3c(C(=O)NC(C)c4ccc(F)cc4)cnn23)cc1 (stereo not drawn)	-2	-16
O=[N+]([O-])c1ccc(NCCCNS(=O)(=O)c2ccc(Cl)cc2)c(C(F)(F)F)c1	7	53*
Fc1ccc(C2Nc3cccc4cccc(c34)N2)cc1	.	52*
O=[N+]([O-])c1ccc(N2CCN(CCO)CC2)c2ncccc12	-1	5
CC(C)CC1C(=O)N(Cc2cn(Cc3ccco3)nn2)CCS(=O)(=O)N1Cc1ccc(-c2cccc(CO)c2)cc1 (stereo not drawn)	10	59*
Cc1cc(C)n(-c2nnc(N)nn2)n1	.	2
CCNc1cc(N2CCC(CCC(=O)Nc3ccc(OC)c(OC)c3)CC2)ncn1	-1	8
Nc1ccc(-c2nc3c(Cl)cc(N)cc3[nH]2)cc1	0	40
COc1ccc(C2=C/C(=C\c3cccs3)C(=O)O2)cc1	-12	7
CCOC(=O)N1CCC2(CC1)N=C(c1ccccc1O)CC(c1cc(Cl)ccc1O)N2 (stereo not drawn)	-3	9
Nc1c(-c2ccccc2Cl)c2cc(Br)ccc2[nH]c1=O	-8	79*
Oc1ccc(Cl)c(C(Nc2ccccn2)c2ccc3cccnc3c2O)c1 (stereo not drawn)	0	100*
O=C(NCCCSC1CCCCC1)Nc1ccc(Cl)c(Cl)c1	-12	-19
C=CCNC(=S)NC12CC3CC(CC(C3)C1)C2	-3	-3
COc1ccc(OC)c(NC(=O)c2c(NCc3cccs3)sc3c2CCC(C)C3)c1 (stereo not drawn)	-17	66*
O=C(CN1CCC(c2nc(-c3ccccc3Cl)no2)CC1)Nc1ccccc1	-2	10
COCCCNC(=O)c1cc2c(=O)n3ccccc3nc2n(CCc2ccccc2)c1=N	-9	3
Cc1ccc(NC(=O)c2csc(-c3ccc(C)n3C)n2)c(C)c1	1	-5
CCC(=O)NC(c1ccco1)c1ccc2cccnc2c1O (stereo not drawn)	3	100*
SMILES	Pf apPOL inh	mHTT-CaM PPI inh
CCCCNC(=O)C1CC(=O)N(CCc2c[nH]c3ccc(C)cc23)C1 (stereo not drawn)	-5	5
O=C(Nc1nnc(C2CC(=O)N(c3ccc(F)cc3)C2)o1)c1ccccc1F (stereo not drawn)	1	61*
CS(=O)(=O)c1ccc(Cc2nnc(NC(=O)CSc3ccc(Cl)cc3)o2)cc1	-25	56*
O=C1C[C@@H]2CCN3C(=O)CCC[C@@H]([C@H]23)[C@@H]1Cc1ccccc1	-5	2
COc1ccc(S(=O)(=O)N=C2C=C(Br)C(=O)C(Br)=C2)cc1	-1	46
COc1ccc(NC(=O)CN(c2ccc(C)cc2)S(=O)(=O)c2ccc(F)cc2)cc1OC	90*	5
COc1ccc(NC(=O)C[C@H]2C(=O)N(CCc3ccccc3)C[C@@H]2Cc2ccccc2)cc1	-6	14
COc1ccccc1CN1CCC(C)(O)C(N2CCCC2)C1 (stereo not drawn)	-2	13
NS(=O)(=O)c1ccc(NS(=O)(=O)c2ccc(NC(=S)Nc3ccccc3)cc2)cc1	.	11
O=C(NCCc1ccccn1)C1CCCN(c2cnn(Cc3ccccc3)c(=O)c2)C1 (stereo not drawn)	-9	9
S=c1[nH]nc(-c2ccccn2)n1/N=C/C=C/c1ccco1	.	+
CN(C)CC(O)Cn1c2ccc(Cl)cc2c2cc(Cl)ccc21 (stereo not drawn)	26	60*
C=CCOc1ccccc1CN1CCCN(C)CC1	0	2
COc1cccc(C=C2Oc3c(ccc4c3CN(Cc3ccco3)CO4)C2=O)c1OC	15	14
O=C1c2[nH]nc(-c3ccccc3)c2C(c2ccccc2)N1c1ccccc1 (stereo not drawn)	-9	37
COc1ccc(CN([C@H](C)C=O)S(=O)(=O)N(Cc2ccccc2)[C@H](C=O)C(C)C)cc1	0	97*
O=C(O)c1ccc(CSc2nnc(-c3ccco3)o2)cc1	3	-2
Cc1ccc(-c2cc(C(=O)N3CCN(c4ccccn4)CC3)c(C)[nH]2)cc1	-2	77*
Cc1cc(C)nc(NC(=O)c2ccc3c(c2)OCO3)c1	0	-2
COCC(=O)N(C)C1(c2nnnn2-c2ccccc2)CCCCC1	-1	5
COc1cc(-c2cc(OC)c3c(C)oc(C)c3c(=O)c2)ccc1O	-3	35
O=C(Nc1ccc(Cl)cc1)c1cc(S(=O)(=O)NCc2ccccc2Cl)ccc1F	84*	5
O=[N+]([O-])/C(C(Cl)=C(Cl)Cl)=C(\Nc1ccc(F)cc1)n1cncn1	48	-4
CCOC(=O)NC(=O)c1ccsc1NC(=O)c1nc2ccccc2s1	8	62*
CCC1c2ccc(C)n2CCN1C(=O)Nc1cc(C)ccc1OC (stereo not drawn)	1	4
SMILES	Pf apPOL inh	mHTT-CaM PPI inh
Clc1cccc(CNc2cc3c(cc2Br)OCCO3)c1	-4	88*
O=C(CSc1nnc(-c2cccc(F)c2)n1-c1ccccc1)Nc1ccccc1	4	-7
COc1ccc(C)cc1NC(=O)N1CCC2(CC1)Nc1ccccc1-n1cccc12	2	36
COc1ccc(/C=C(/NC(=O)c2ccc(Br)o2)C(=O)NCc2ccccc2)cc1	-5	8
O=[N+]([O-])c1cc([N+](=O)[O-])c2cccnc2c1Nc1ccc(N2CCOCC2)cc1	-2	56*
COc1cccc2c1OC1(C=C2)N(C)c2ccc([N+](=O)[O-])cc2C1(C)C (stereo not drawn)	5	8
O=C1CCCC(=O)N1c1ccc(N2CCCC(CO)C2)c([N+](=O)[O-])c1 (stereo not drawn)	-10	2
CC(=O)N1c2ccccc2NC2=C(C(=O)CC(c3ccc(Cl)c(Cl)c3)C2)C1c1cccnc1 (stereo not drawn)	-7	83*
CC(C)C(=O)N1CCc2nc3cc(-c4ccccc4Cl)[nH]n3c(=O)c2C1	13	58*
CCc1ccc(C2CC(c3cc(OC)ccc3OC)n3ncnc3N2)cc1 (stereo not drawn)	-7	51*
Cn1nc(-c2nc(C3CC3)no2)c2c1CCN(C(=O)C1CCCO1)C2 (stereo not drawn)	-3	3
COc1cc(C2C(C#N)=C(N)Oc3n[nH]c(C(F)(F)F)c32)cc(OC)c1OC (stereo not drawn)	0	7
COc1ccc2nc(C)cc(N)c2c1	-40	-1
Cc1[nH][nH]c(=O)c1C(c1ccc(OCc2ccc(Br)cc2)cc1)c1c(C)[nH][nH]c1=O	2	52*
CCN1CCN(c2nc3c(c(=O)n(C)c(=O)n3C)n2CCSc2nc3ccccc3o2)CC1	-2	0

Compound activity deposited in PubChem BioAssay by University of Kansas High Throughput Screening Laboratory.
